The full ranking holds about 140,000 sequences; the median of “enrichment ratio after two sorts for PhoP signalling” is about 0, and the highest 2% start at about 11. The sample holds the highest values, similar sequences and a random draw of the others, so the mix is not that of the screen.
B1: PhoQ; a variant is named by its letters at X, in order, P23837 (parent)
chain: MKKLLRLFFPLSLRVRFLLATAAVVLVLSLAYGMVALIGYSVSFDKTTFRLLRGESNLFYTLAKWENNKLHVELPENIDKQSPTMTLIYDENGQLLWAQRDVPWLMKMIQPDWLKSNGFHEIEADVNDTSLLLSGDHSIQQQLQEVREDDDDAEMTHSVAVNVYPATSRMPKLTIVVVDTIPVELKSSYMVWSWFIYVLSANLLLVIPLLWVAAWWSLRPIEALAKEVRELEEHNRELLNPATTRELTSLVRNLNRLLKSERERYDKYRTTLTDLTHSLKTPLXXLQXXLRSLRSEKMSVSDAEPVMLEQISRISQQIGYYLHRASMRGGTLLSRELHPVAPLLDNLTSALNKVYQRKGVNISLDISPEISFVGEQNDFVEVMGNVLDNACKYCLEFVEISARQTDEHLYIVVEDDGPGIPLSKREVIFDRGQRVDTLRPGQGVGLAVAREITEQYEGKIVAGESMLGGARMEVIFGRQHSAPKDE

Variants of: B1
Assay: enrichment ratio after two sorts for PhoP signalling (ratio (wild type AVST 3.29)); higher = more functional
Settings: with PhoP (E. coli)

| Variant | enrichment ratio |
| --- | --- |
| AFCP | ≤ 0.25 |
| QIMN | ≤ 0.25 |
| YLAK | ≤ 0.25 |
| NTVM | ≤ 0.25 |
| PIIP | ≤ 0.25 |
| IRSI | ≤ 0.25 |
| NCPV | ≤ 0.25 |
| LVVW | ≤ 0.25 |
| WDPT | ≤ 0.25 |
| YRQK | ≤ 0.25 |
| NMNN | ≤ 0.25 |
| TMNL | 5.04 |
| TMHG | 13.3 |
| TMNG | 10.4 |
| TMHK | ≤ 0.25 |
| TMNN | 34 |
| TMNF | 14.7 |
| KMNF | ≤ 0.25 |
| NNNF | ≤ 0.25 |
| DTAT | ≤ 0.25 |
| HKAG | ≤ 0.25 |
| YDNA | ≤ 0.25 |
| YEKP | ≤ 0.25 |
| MQFD | 14.7 |
| SQHY | ≤ 0.25 |

| Variant | enrichment ratio |
| --- | --- |
| MQPI | ≤ 0.25 |
| QHHY | ≤ 0.25 |
| QQHY | 21.2 |
| MQHY | 12.6 |
| MQFA | ≤ 0.25 |
| MQFY | ≤ 0.25 |
| MQFM | 12.3 |
| MQHF | ≤ 0.25 |
| KQFM | ≤ 0.25 |
| MQGD | ≤ 0.25 |
| SYVF | 0.277 |
| YEDQ | ≤ 0.25 |
| WFMA | ≤ 0.25 |
| HCRL | ≤ 0.25 |
| RTQY | ≤ 0.25 |
| VMWE | ≤ 0.25 |
| AGDA | ≤ 0.25 |
| MQRV | ≤ 0.25 |
| MQFE | ≤ 0.25 |
| MQAE | ≤ 0.25 |
| MQAV | 18.4 |
| MQSK | ≤ 0.25 |
| MQRM | ≤ 0.25 |
| MQGM | ≤ 0.25 |
| MQWI | 14.4 |

| Variant | enrichment ratio |
| --- | --- |
| MQFS | 3.3 |
| MQWM | 14.1 |
| MQRA | ≤ 0.25 |
| MQFQ | 11.9 |
| YMRM | ≤ 0.25 |
| TCKP | ≤ 0.25 |
| RKYE | ≤ 0.25 |
| RKAI | ≤ 0.25 |
| SLME | 2.88 |
| HFYE | ≤ 0.25 |
| GSHY | ≤ 0.25 |
| QNET | ≤ 0.25 |
| QCSY | ≤ 0.25 |
| EMSY | ≤ 0.25 |
| GCLP | 0.401 |
| LLKQ | ≤ 0.25 |
| RVRE | ≤ 0.25 |
| FSMQ | 3.93 |
| VVMQ | 13.3 |
| VYMQ | ≤ 0.25 |
| SYMQ | ≤ 0.25 |
| KLMQ | ≤ 0.25 |
| SIMQ | 33.3 |
| SSMQ | 11.5 |
| SRMQ | ≤ 0.25 |

| Variant | enrichment ratio |
| --- | --- |
| SLMQ | 11.8 |
| VVHP | ≤ 0.25 |
| TLMQ | ≤ 0.25 |
| KYMQ | ≤ 0.25 |
| LNVR | ≤ 0.25 |
| KVQP | ≤ 0.25 |
| FGEF | ≤ 0.25 |
| ATMQ | 3.23 |
| PWPQ | ≤ 0.25 |
| PECM | ≤ 0.25 |
| VWYR | ≤ 0.25 |
| KSMQ | ≤ 0.25 |
| STMQ | 12 |
| NSMQ | ≤ 0.25 |
| TSMQ | 13.9 |
| SQMQ | 7.7 |
| SWMQ | ≤ 0.25 |
| RQGA | ≤ 0.25 |
| FECY | ≤ 0.25 |
| KYKH | ≤ 0.25 |
| YIRN | ≤ 0.25 |
| FEWK | ≤ 0.25 |
| FYPG | ≤ 0.25 |
| EFYK | ≤ 0.25 |
| IDSN | ≤ 0.25 |

| Variant | enrichment ratio |
| --- | --- |
| AYLV | 3.08 |
| QCLV | 1.13 |
| ANLV | 14.1 |
| AHLV | 1.12 |
| VYLV | ≤ 0.25 |
| VCLV | 13 |
| AILV | 5.12 |
| KCLV | ≤ 0.25 |
| GCLV | 14.5 |
| MKLV | 9.89 |
| VFLV | ≤ 0.25 |
| AKLV | 16.2 |
| RCEW | ≤ 0.25 |
| VEQN | ≤ 0.25 |
| PFRI | ≤ 0.25 |
| SNAR | ≤ 0.25 |
| LYVG | ≤ 0.25 |
| WLGW | ≤ 0.25 |
| KKLV | ≤ 0.25 |
| IILV | 1.58 |
| YALV | 11.1 |
| SRLV | 0.905 |
| SNLV | 15.8 |
| IFLV | ≤ 0.25 |
| AALV | 12.9 |

| Variant | enrichment ratio |
| --- | --- |
| ICLV | 18.8 |
| TPLV | ≤ 0.25 |
| HKLV | 0.341 |
| TKLV | 23.3 |
| KALV | ≤ 0.25 |
| EKVF | ≤ 0.25 |
| HDKH | ≤ 0.25 |
| VLRH | ≤ 0.25 |
| RKNR | ≤ 0.25 |
| SYSF | ≤ 0.25 |
| DGQH | ≤ 0.25 |
| YPAE | ≤ 0.25 |
| NFWK | ≤ 0.25 |
| MMNV | ≤ 0.25 |
| GNLV | 11.9 |
| GILV | 10.9 |
| GSHK | ≤ 0.25 |
| WILV | ≤ 0.25 |
| LNLV | ≤ 0.25 |
| IPLV | ≤ 0.25 |
| IALV | 13.1 |
| GSLV | 17.9 |
| NALV | ≤ 0.25 |
| QWMF | ≤ 0.25 |
| VRHG | ≤ 0.25 |

| Variant | enrichment ratio |
| --- | --- |
| GYNH | ≤ 0.25 |
| TDKY | ≤ 0.25 |
| TGYH | 1.03 |
| IQEV | ≤ 0.25 |
| PSYQ | 1.11 |
| ACNH | ≤ 0.25 |
| LWHD | ≤ 0.25 |
| PWHD | ≤ 0.25 |
| AWHD | 24.7 |
| VLVW | ≤ 0.25 |
| AMWI | ≤ 0.25 |
| AMTS | 13.9 |
| AITS | 9.53 |
| ACTH | 2.87 |
| ACGH | 13.6 |
| AMVW | 11.8 |
| NMVW | ≤ 0.25 |
| SCPW | ≤ 0.25 |
| KEAN | ≤ 0.25 |
| YKMT | 0.253 |
| GVMF | 2.88 |
| MYDC | ≤ 0.25 |
| VHEE | ≤ 0.25 |
| MGNK | ≤ 0.25 |
| EGFI | ≤ 0.25 |

| Variant | enrichment ratio |
| --- | --- |
| EGVD | ≤ 0.25 |
| QFHL | ≤ 0.25 |
| WTPV | ≤ 0.25 |
| FCGM | ≤ 0.25 |
| WFML | ≤ 0.25 |
| GWCM | ≤ 0.25 |
| QTWG | ≤ 0.25 |
| AMYD | ≤ 0.25 |
| KKTI | ≤ 0.25 |
| AIGH | 2.15 |
| AMTD | ≤ 0.25 |
| AKTI | 23.6 |
| AIFC | ≤ 0.25 |
| AMGD | 11.5 |
| KKTC | ≤ 0.25 |
| AITC | 19 |
| AKTD | ≤ 0.25 |
| AMGH | 51 |
| AMTH | 0.411 |
| DKAP | ≤ 0.25 |
